An excerpt weighted towards active compounds, which were near 0.51% of everything screened.
AddAB inh = less growth of phage-infected E. coli with AddAB; inhibition, % at 11.9 µM; hit rate 0.29% among 330,000; E. coli expressing H. pylori AddAB, absorbance growth; in the data active means inhibition above about 12%;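 further: 0% = vehicle wells of infected cells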
phage Ecoli inh = E. coli growth loss with phage present; growth absorbance; inhibition, % at 11.9 µM; hit rate 0.26% among 360,000; AID 651602; in the data active means inhibition above about 11%
Tat transport = blocks Tat-dependent protein export in E. coli; E. coli MC4100 TorA-mCherry Tat export, fluorescence; inhibition, % at 10 µM; hit rate 0.036% among 340,000;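 active means mean replicate inhibition at least 50% and at least half of replicates individually reaching 50%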;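 further: exported cargo escapes ClpAP degradation while cytoplasmic cargo is degraded and loses fluorescence; 0% = median of neutral control wells and 100% = median of NaSCN control wells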
E coli growth-1 = reduces bacterial viability in AddAB counter-screen. E. coli V3065 growth, OD600 absorbance, 18 h. inhibition, % at 11.9 µM. hit rate 0.27% among 330,000. AID 449728;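 active means inhibition above the campaign's mean inhibition across all tested compounds plus 3 SD, cut at about 9.9% in these data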;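 further: uninfected addAB+ strain grown without phage in ampicillin broth; 0% = DMSO wells and 100% = ciprofloxacin 0.95 µg/ml wells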
E coli growth-2 = E. coli growth inhibition | Escherichia coli growth, OD600, 23 h; stronger effect = lower value | OD600 absorbance (concentration not given with the values) | hit rate 0.21% among 330,000;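 active means OD600 absorbance below the run mean of sample wells minus 3.6 SD, in any replicate, cut at about 0.56 in these data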
An asterisk follows results filed as active; i = inactive; x = no result shown; ! = not active in a repeat.

SMILES	AddAB inh	phage Ecoli inh	Tat transport	E coli growth-1	E coli growth-2
CON=C(C(=O)NC1C(=O)N2C(C(=O)O)=C(COC(C)=O)CSC12)c1csc(N)n1 (stereo unspecified)	x	x	x	x	0.063*
CC1CCCN(C2=NC(=O)C(=Cc3cn(-c4ccccc4)nc3-c3cccc(S(=O)(=O)N(C)C)c3)S2)C1 (stereo unspecified)	x	x	x	x	0.69
CCCCn1nnc(NC(=O)c2ccc(-c3ccccc3[N+](=O)[O-])o2)n1	3	4	14	-1	0.62
O=S1(=O)CCC(NC(=S)SCCOc2ccccc2)C1 (stereo unspecified)	-1	4	-32	1	0.49*
COc1ccc(C)cc1NC(=O)CSc1ccc(-c2ccccn2)nn1	6	9	2	4	0.65
Fc1ccc(NC(=S)Nc2ccc(Cl)cc2)cc1	1	6	7	-1	0.52*
Fc1cccc(CCN2CCNCC2Cc2cccc3ccccc23)c1 (stereo unspecified)	x	x	x	x	0.64
CCOc1ccc(C=C(NC(=O)c2ccccc2Cl)C(=O)O)cc1	x	x	x	x	0.69
Cc1ccc(-n2[nH]c(C)c(C=Nc3ccc(S(=O)(=O)Nc4nccs4)cc3)c2=O)c(C)c1	13*	x	x	6	0.61
CC[C@H]1OC(=O)C[C@@H](O)[C@H](C)[C@@H](O[C@@H]2O[C@H](C)C[C@H](N(C)C)[C@H]2O)[C@@H](CC=O)C[C@@H](C)C(=O)C=C[C@]2(C)O[C@H]2[C@@H]1C	99*	x	x	100*	x
Cc1ccc(S(=O)(=O)CCC(=O)NNC(=O)CN(C)S(=O)(=O)c2ccc(C)cc2)cc1	0	3	3	-1	0.66
COc1ccc(C(=O)NNC(=S)NC(=O)c2ccco2)cc1	2	-2	3	-1	0.44*
CCCCCCCCCCCCCCCC(O)C[N+](C)(C)CCO (stereo unspecified)	x	3	52*	x	x
CC(=O)c1ccc(-n2nncc2C(C)(C)C)cc1	2	2	7	0	0.7
CN1C(=CC(=O)Nc2cccnc2)c2ccccc2CC1(C)C	x	x	x	x	0.69
O=C(O)CSc1nnc(-c2ccccc2O)n1Cc1ccccc1	-4	2	12	0	0.71
NCC12CC3CC(C1)CC(c1ccc(Cl)cc1)(C3)C2	2	3	16	1	0.51*
COc1ccc(/C=C2\SC(=O)N(CCNC(=O)C3CC(=O)N(c4ccccc4)C3)C2=O)cc1 (stereo unspecified)	9	3	7	12*	0.7
CCC1OC(=O)C(C)C(OC2C[C@@](C)(OC)C(O)C(C)O2)C(C)C(OC2OC(C)CC(N(C)C)C2O)[C@](C)(O)CC(C)C(=NOCOCCOC)C(C)C(O)[C@]1(C)O (stereo partly specified)	x	x	x	x	0.58
C=CC[n+]1ccc(/C=C2\C=Cc3cc(C)ccc3N2CC)c2ccccc21	x	x	-173	x	0.44*
COc1cc(F)cc(C2=CC(=O)CC(c3ccc(F)cc3)C2)c1 (stereo unspecified)	x	x	x	x	0.68
CC(C)C1NC(=O)c2cc([N+](=O)[O-])cc(I)c2NCCCC(C(=O)NC(CC(=O)O)C(N)=O)NC(=O)C(CO)NC1=O (stereo unspecified)	x	x	x	x	0.65
O=C(Cc1cccs1)NNC(=S)NC(=O)c1ccco1	-5	2	-5	-5	0.32*
CCCCOC(=O)c1ccc(NC(=S)N2CCN(c3ncc4c(=O)c(C(=O)O)cn(CC)c4n3)CC2)cc1	3	3	2	4	0.65
O=C(NNC(=S)NC(=O)c1cccnc1)c1ccc(Cl)cc1	-6	-2	11	-2	0.53*
SMILES	AddAB inh	phage Ecoli inh	Tat transport	E coli growth-1	E coli growth-2
C=CCn1c(SCC(=O)NC2CCCC2)nnc1-c1ccccn1	2	1	-3	0	0.67
Cc1cc(C(C)(C)CC(C)(C)C)ccc1OCCOCC[N+](C)(C)Cc1ccccc1	-3	3	33	3	0.066*
CC(OC(=O)N(C)Cc1ccccc1)C1O[C@]2(C)CCCCC1O2 (stereo partly specified)	x	x	x	x	0.66
O=C(COc1cccc2cccnc12)Nc1nccs1	-1	0	-5	-3	0.63
CCOc1ccc(NC(=O)COC(=O)CC2CCCCC2)cc1	0	12*	-11	-1	0.69
O=C(NC(=S)NNC(=O)c1ccco1)c1ccccc1	-8	-4	0	-6	0.51*
Cc1onc(-c2ccccc2Cl)c1C(=O)NN=C(N)COc1ccc(Cl)cc1	x	x	x	x	0.68
COc1cc(C=NNC(=O)C[n+]2ccccc2)cc(OC)c1OC(C)=O	x	x	x	x	0.71
COc1ccc(-c2nc3ccccn3c2C=O)cc1	3	2	11	1	0.63
CC(=N/N=C1/NC(=O)CC(C(=O)O)S1)c1cccs1 (stereo unspecified)	x	x	x	x	0.74
O=C(Oc1ccc(Cl)c2cccnc12)c1cccnc1	2	-1	-6	1	0.37*
CC(C)S(=O)(=O)c1csc(NC(=O)Nc2ccc(Cl)cc2)c1	7	8	1	4	0.47*
COC1C=CO[C@@]2(C)Oc3c(C)c(O)c4c(O)c(c(C=NN5CCN(C)CC5)c(O)c4c3C2=O)NC(=O)C(C)=CC=CC(C)C(O)C(C)C(O)C(C)C(OC(C)=O)C1C (stereo partly specified)	x	x	x	x	0.074*
O=c1[nH]c(=O)n(C2CC(O)C(CO)O2)cc1F (stereo unspecified)	x	x	x	x	0.062*
CC(=NNC(=O)c1ccccc1Cl)c1ccccn1	x	x	x	x	0.63
O=c1c(O)c(-c2cc(O)c(O)c(O)c2)oc2cc(O)cc(O)c12	11	10	9	10*	x
CCCCCCCCCC(=O)N1CCN(c2cc3c(cc2F)c(=O)c(C(=O)O)cn3CC)CC1	0	1	0	1	0.56
Cc1ccc(N2C(=O)Cc3ccccc3C2=O)cc1	4	0	3	2	0.63
Cc1nc2ccccn2c1C(=O)NN=Cc1ccc([N+](=O)[O-])o1	x	x	x	x	0.52*
CCCCN1CC(=O)N2C3c4cc(C)ccc4OCC3C(C(=O)OCC)[C@]2(C)C1=O (stereo partly specified)	x	x	x	x	0.68
CCN1/C(=C/C=C/C=C/c2sc3ccccc3[n+]2CC)Sc2ccccc21	23*	x	x	20*	x
CCn1cc(C(=O)O)c(=O)c2cc(F)c(NN=Cc3ccccc3[N+](=O)[O-])cc21	x	x	x	x	0.7
CCc1ccc(C=C2SC(=S)N(CCC(=O)NC3=NCCS3)C2=O)cc1	x	x	x	x	0.74
C#Cc1ccc(C2C=C(C(=O)O)OC(OCc3ccc(CO)cc3)C2)cc1 (stereo unspecified)	x	x	x	x	0.68
CCN1/C(=C/C=C/c2oc3ccc4ccccc4c3[n+]2CC)Oc2ccc3ccccc3c21	11	x	x	11*	0.69
Cc1c(C)c2cccnc2c2ncccc12	47*	x	1	47*	0.25*
CCC(C)c1ccc(C(C)NC(=S)NC2CCCCC2)cc1 (stereo unspecified)	7	3	-1	11*	x
S=C(NCCc1ccccc1)NC1CCCCCC1	2	2	-1	3	0.65
Cn1nnnc1SCC1=C(C(=O)O)N2C(=O)C(NC(=O)Cn3nc(C(F)F)cc3C3CC3)C2SC1 (stereo unspecified)	0	9	-2	2	0.49*
O=C(Nc1ccc(OC(F)(F)F)cc1)Nc1cccc([N+](=O)[O-])c1	9	10	-23	9	0.39*

Bioassay records from PubChem.
